HCV inh – HCV inhibition. Huh7.5.1 HCVcc-Cre infection, luciferase reporter, 44 h. Potency, µM (top dose mostly 41.8 µM), for the others: at the top dose activity change, negative = inhibition, usual class: inhibitors. 340,000 tested, 3.4% active; active = well fitted inhibition curve with a large enough effect; inconclusive = small, poorly fitted or top-dose-only effect, or another doubt; inactive = no such curve, though single readings can be large or run the other way; note: potency is the fitted concentration of half-maximal effect
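HCVcc-Cre virus at an moi near 0.5 was added right after compound to cells cultured 4 h from seeding (1,000 cells/well). Luciferase activity was determined 44 h later, 15 min after substrate addition at RT.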
HCMV antiviral – blocks human cytomegalovirus replication. HFF cells, HCMV-luciferase reporter, 72 h; active compounds read low. activity change, negative = inhibition, % at 57.5 µM. 410,000 tested, 4.5% active; in the data active = activity change below about -60%; inconclusive = no clear call, values can overlap the other calls; inactive = above about -39%
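Inhibition of viral replication was scored as loss of reporter luminescence in HFFs infected with HCMV-luciferase (MOI 1 PFU/cell) for 72 h; compounds tested at 2 doses, normalized to buffer and Salinomycin controls.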
FMDV antiviral – blocks foot and mouth disease virus. FMDV antiviral cell-based qHTS. 410,000 tested, 1.2% active. Potency, µM (titrated, usually from 57.9 µM), without a hit: at the highest dose activity change, negative = inhibition, hits mostly inhibitors; calls by dose curve; tested in HEK293T cells; note: read-out not given here; potency is the fitted concentration of half-maximal effect; nearly all actives have a fitted effect of over 45% in size
MARV entry inh – inhibitors of Marburg virus binding or cell entry; Marburg virus pseudotyped entry inhibition, cell reporter; Potency, µM (top dose mostly 37.8 µM), for inactives: at the top dose activity change, negative = inhibition, usual class: inhibitors; AID 540276; 300,000 tested, 1.8% active; calls by dose curve; tested in HEK293 cells; note: potency is the fitted concentration of half-maximal effect
LASV entry inh – Lassa virus entry inhibition; Potency, µM (highest dose often 37.9 µM), for the others: at the highest dose activity change, negative = inhibition, usual class: inhibitors; Lassa virus pseudotype entry inhibition, cell reporter; AID 540256; 300,000 tested, 1.2% active; calls by dose curve; tested in HEK293 cells; note: potency is the fitted concentration of half-maximal effect; nearly all actives have a fitted effect of over 50% in size
Active calls of the source: *; u = inconclusive; x = no result shown; ! = not confirmed by another sample; [ ] = remark or other dose. Most compounds without a hit are left out; they make up all but 7.9% or so of the library. % is set by controls: 0 for no effect and ±100 for the full control effect.

SMILES	HCV inh	HCMV antiviral	FMDV antiviral	MARV entry inh	LASV entry inh
CCCC(=O)NC(NC(=S)Nc1ccc(N=Nc2ccccc2)cc1)C(Cl)(Cl)Cl (centres undefined)	10µM*	-70*	u	u	u
COC(=O)c1cc2c(s1)-c1cc(F)ccc1OC2	13%	-66*	31%	1%	u
COc1ccc(C(=O)[C@@H]2CCCCC2=O)cc1	x	x	x	24%	x
Cc1c(C(=O)N2CCCC2)oc2c1-c1nn(CC(=O)NCCCOC(C)C)cc1CC2	6%	u	u	x	1%[46.1 µM]
CCOC(=O)Nc1nnc(-c2cccc(OC)c2)s1	-3%	-66*	40%	17%	-7%
COc1ccc(S(=O)(=O)N2CCN(C(c3ccccc3)c3ccccc3)CC2)cc1NC(C)=O	3.2µM*	26	-5%	x	x
CCn1cc(C(=O)NCCCO)c(=O)c2cc(F)c(N3CCN(C)CC3)cc21	6%	19	-9%	x	x
Cc1ccc(NC(=O)c2ccccc2[N+](=O)[O-])cc1[N+](=O)[O-]	x	28	x	x	x
COc1ccc(Cn2cc(CN3CC(N4CCCC4)CS3(=O)=O)nn2)cc1 (centres undefined)	x	-13	-16%	x	x
CCOC(=O)c1c(C)n(C)c2cc(Br)c(C(=O)OC)cc12	10µM*	11	-18%	u	-4%
Cc1ccc2c(c1)N(CC(=O)NCCCN1CCN(C)CC1)C(=O)CO2	15%	-69*	-3%	-9%[46.1 µM]	u
CNC(=O)CCc1nc(-c2ccc(C(C)(C)C)cc2)no1	-11%	-23	6%	0.89µM*	u
O=C1OCC2=C1C(c1ccc3c(c1)OCO3)Sc1ccccc1N2 (centres undefined)	u	u	-29%	u	-12%
COc1ccc(OC)c(C2C=C(c3ccc(C)c(C)c3)Nc3nnnn32)c1 (centres undefined)	u	24	-26%	u	5µM*
Cc1cccc(Cc2ccc3ncc(-c4cccc(C(N)=O)c4)n3n2)c1	x	-72*	x	x	x
Cc1c(OCC(F)(F)F)ccnc1CS(=O)c1nc2ccccc2[nH]1 (centres undefined)	u	22	-13%	u	u
CC(=O)C1=CN(CCc2c[nH]c3ccccc23)C(=O)NC1c1ccccc1 (centres undefined)	x	x	x	3%[14.2 µM]	x
O=C(c1ccc(S(=O)(=O)c2ccccc2)cc1)N1CCc2ccccc2C1	-18%	0	0%	u	-15%
COc1ccc(N(Cc2nc3cc(C)c(C)cc3[nH]2)Cc2nc3cc(C)c(C)cc3[nH]2)cc1	x	20	x	x	x
NC(=O)c1c(NC(=O)Cc2cccs2)sc2c1CCC2	u	-17	1%	3%	-13%
COc1ccc(CNC(=O)N2CCN(S(=O)(=O)c3ccc(C)cc3C)CC2)cc1	u	29	-6%	-23%	-12%
CCCCn1c(N)c(N(CC)C(=O)c2cccs2)c(=O)[nH]c1=O	-2%	-61*	-2%	12%	5%
CS(=O)(=O)N(CC(=O)NC1CCCCC1)Cc1ccc(F)cc1	10%	-19	-5%	-4%[46.1 µM]	6%
COc1ccc(/C=C2/CC/C(=C\c3ccc(OC)c(OC)c3OC)C2=O)c(OC)c1OC	u	15	-15%	0%	u
CN(C)c1ccc(CNC(=O)C2CCCN(S(=O)(=O)c3ccc4c(c3)oc(=O)n4C)C2)cc1 (centres undefined)	x	-105*	0%	-1%[46.1 µM]	20%[46.1 µM]
COc1ccc2nc(C)cc(Nc3ccc(Cl)c(Cl)c3)c2c1	x	-106*	u	x	u
O=C(NC1CCN(Cc2ccccc2)CC1)c1ccc(S(=O)(=O)NCc2ccco2)cc1	4µM*	-30	-29%	3.5µM*	-24%[46.1 µM]
Cc1cccc(CN2C(=O)NC(c3ccccc3)(c3ccccc3)C2=O)c1	-13%	-69*	-25%	u	u
COCCOC(=O)C1=C(C)N(c2ccccc2)C(=O)NC1c1cccc([N+](=O)[O-])c1 (centres undefined)	-4%	16	-19%	0%	0%
Cc1ccc(C(=O)CSc2nnc(-c3ccc4[nH]c(C)c(C)c4c3)o2)cc1C	u	-35	x	-30%	-14%

Assay outcomes (PubChem BioAssay)
